Measurements reported in the supplement of paper PMC3334620.
The full ranking holds about 33,000 sequences; the median of “E-score (-0.5 to 0.5)” is about -0.015, and the highest 2% start at about 0.3. Only a selection was taken, and the highest values are over-represented in it overall.

Molecular target: T1, Abf1 (UniProt P14164)
T1 sequence: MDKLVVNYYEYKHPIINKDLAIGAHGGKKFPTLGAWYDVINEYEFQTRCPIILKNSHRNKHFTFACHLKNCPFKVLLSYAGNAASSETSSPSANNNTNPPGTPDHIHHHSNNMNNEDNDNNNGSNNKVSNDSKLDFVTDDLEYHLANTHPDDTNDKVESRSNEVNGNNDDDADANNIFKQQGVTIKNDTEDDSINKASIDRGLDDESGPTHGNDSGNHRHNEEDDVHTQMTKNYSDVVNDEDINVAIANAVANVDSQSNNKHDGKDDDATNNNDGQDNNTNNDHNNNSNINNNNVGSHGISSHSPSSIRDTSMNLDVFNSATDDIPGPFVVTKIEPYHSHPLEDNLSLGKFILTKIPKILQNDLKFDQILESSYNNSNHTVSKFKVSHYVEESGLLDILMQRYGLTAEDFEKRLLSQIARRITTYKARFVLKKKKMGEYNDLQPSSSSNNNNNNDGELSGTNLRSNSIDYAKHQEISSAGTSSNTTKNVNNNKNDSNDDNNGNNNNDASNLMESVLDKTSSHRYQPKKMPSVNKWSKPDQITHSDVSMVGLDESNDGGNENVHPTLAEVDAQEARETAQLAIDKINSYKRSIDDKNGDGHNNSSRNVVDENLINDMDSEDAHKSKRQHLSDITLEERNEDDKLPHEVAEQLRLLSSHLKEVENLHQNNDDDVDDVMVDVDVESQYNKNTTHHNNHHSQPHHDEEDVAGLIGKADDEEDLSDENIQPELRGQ
Assay: PBM E-score (8-mer binding enrichment) (E-score (-0.5 to 0.5)); higher = stronger / more preferred TF binding
Conditions: protein concentration: 200 nM; construct: GST-full length
Method: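 Universal 'all 10-mer' protein binding microarrays (Agilent AMADID 015681) probed with GST-tagged S. cerevisiae TFs (full-length or DBD) made by in vitro transcription/translation (PURExpress), about 100-200 nM. Bound TF was detected with fluorescent anti-GST. Each ungapped 8-mer (which stands for itself and its reverse complement) is scored by the PBM enrichment score (E-score), a modified Wilcoxon-Mann-Whitney statistic from -0.5 to +0.5, computed with the Universal PBM Analysis Suite. Scale: above 0.35 generally sequence-specific binding.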

Row | Sequence | PBM E-score
1 | TATTAATA | 0.00602
2 | AGATCGCA | 0.0409
3 | GCGTACCA | -0.0406
4 | ATACTTTA | 0.094
5 | GACGAAGA | 0.253
6 | TCACTACA | 0.344
7 | ATCCACGG | 0.316
8 | GATCAACC | 0.005
9 | AGTGAAGG | -0.145
10 | CATCACTA | 0.351
11 | ATGATACG | 0.305
12 | CATAGAAA | 0.105
13 | CGTGTGAA | 0.311
14 | TGATGTAA | 0.145
15 | AGATCACC | 0.311
16 | GTTGATAA | 0.199
17 | ACGACGGC | 0.164
18 | CCACCTAC | -0.011
19 | CACGTCAA | 0.0325
20 | ACGAGCAT | 0.00886
21 | TCGTGAGA | 0.263
22 | CCGGAAGA | 0.0618
23 | CTAGCTGC | -0.114
24 | AGTTATCA | 0.302
25 | TATCGTGA | 0.286

Row | Sequence | PBM E-score
26 | ATCGTGCC | 0.276
27 | ATGTCACA | 0.282
28 | ACGTCACA | 0.0823
29 | CGACGTCA | 0.123
30 | CTATCATC | 0.151
31 | GCCGTGCA | 0.223
32 | CTACGATC | 0.195
33 | CTCACCAG | -0.101
34 | AGGGAGGA | -0.187
35 | CAGAGTAG | -0.205
36 | GTCATCAA | 0.31
37 | GGTGATCA | 0.305
38 | ACTATGGA | -0.013
39 | GACGGCTA | 0.0813
40 | AGGTCAGC | -0.0373
41 | CTTCACGA | 0.2
42 | AATGAACT | -0.177
43 | ATGATCCA | 0.0885
44 | CGAACAGC | -0.165
45 | GATTGAGA | 0.21
46 | ATCACGTC | 0.336
47 | AGAAGACT | -0.0993
48 | AGAATGAC | 0.255
49 | GACTCATA | -0.0291
50 | CAGGGCCA | -0.227

Row | Sequence | PBM E-score
51 | CGAGTGAG | -0.011
52 | ATATAAAA | 0.185
53 | AATAGTAC | 0.132
54 | ATCGCCCC | -0.113
55 | CTGGCGGA | -0.122
56 | GGTCACTA | 0.281
57 | CTGTTTGC | 0.0145
58 | TTCATCAA | 0.041
59 | CCGTACAC | 0.3
60 | AAACGATA | 0.376
61 | CACGACGA | 0.263
62 | CCGTACGC | 0.241
63 | GTATACGA | 0.242
64 | CACCCTGG | -0.33
65 | AACGATCA | 0.24
66 | ACGTAGAA | 0.108
67 | ATAACGAG | 0.24
68 | TGATTCAA | 0.0649
69 | AAATCGTA | 0.267
70 | AGACATTA | -0.0164
71 | ATCACGTA | 0.218
72 | ACCGTTGC | 0.0812
73 | ACGTGATG | 0.215
74 | ATACGGCG | 0.384
75 | GTCCCAAC | 0.0207

Row | Sequence | PBM E-score
76 | TATCACGA | 0.366
77 | ATAAGGAT | -0.00817
78 | TGTGACAA | 0.221
79 | AAGACGAA | 0.223
80 | CACGCTCC | -0.00778
81 | GGATGTCA | 0.171
82 | CAAGTGAC | 0.242
83 | CCCTTTGA | -0.125
84 | AGCACTGG | -0.168
85 | ACATATCA | 0.341
86 | CACGGGTC | -0.0483
87 | GCTGATAA | 0.0596
88 | CGGAGACG | 0.0614
89 | AGATCATG | 0.262
90 | ATATGATA | 0.316
91 | ATGATTTA | 0.296
92 | CCGCGAAC | 0.00614
93 | AATGACGC | 0.106
94 | CACGGCGG | 0.00732
95 | GCGTGCGA | -0.0331
96 | GAGATATA | 0.147
97 | GTTAGTGA | 0.17
98 | ACTCGATA | 0.199
99 | CGATATAA | 0.203
100 | AGGATTGG | -0.0614

Row | Sequence | PBM E-score
101 | TAAAGACA | -0.183
102 | ACTGATGA | 0.19
103 | GCGAATGA | 0.173
104 | TAAACTCA | -0.0231
105 | CCGAACGA | 0.251
106 | CCCGTATA | 0.289
107 | AATGTCAA | -0.00569
108 | AAAATCCC | -0.0966
109 | ACAACGCA | -0.00182
110 | CTCACCGC | 0.0255
111 | GTGGACAA | 0.133
112 | AACCGGGG | -0.212
113 | GCGAAGAA | 0.148
114 | AATTATCG | 0.178
115 | ATCGCCAC | 0.275
116 | AGAGTGAT | 0.387
117 | GATTATTA | 0.0366
118 | CTGCTGGC | -0.25
119 | GTAGCCCA | 0.0106
120 | TGACGAAA | 0.349
121 | CGACGCGA | -0.0138
122 | ATACGTGG | 0.155
123 | AAATTCGT | 0.328
124 | CGCCGTTA | 0.14
125 | AGCCAGAG | -0.0331

Row | Sequence | PBM E-score
126 | CGACGGTA | 0.322
127 | CGATAAAA | 0.285
128 | GTACGTAA | 0.343
129 | CTCGTGTA | 0.157
130 | AGAAACCT | -0.237
131 | GAGGGACA | -0.103
132 | ATCGCGAG | 0.138
133 | AGCGAGAT | 0.0588
134 | AAGATAGG | -0.151
135 | GTCACTAA | 0.393
136 | CCATTTCC | -0.0246
137 | GTCACTTA | 0.355
138 | CCGCGCAC | -0.209
139 | CGCATCAC | 0.263
140 | TAGACGAA | 0.338
141 | GAGACATA | 0.0808
142 | CGTGATGA | 0.31
143 | TAGTATAA | 0.269
144 | ACGACTAT | 0.298
145 | ACGAATGA | 0.304
146 | GCACACAA | -0.00644
147 | AAGACCGG | -0.0657
148 | ACTGACTC | -0.262
149 | ACGAAGAA | 0.288
150 | ATGCACGA | 0.362

Row | Sequence | PBM E-score
151 | GACATTAA | 0.227
152 | GTGACATA | 0.43
153 | GACATCAA | 0.178
154 | GTGCCATA | -0.14
155 | AATGTCAC | 0.416
156 | CGTGACGC | 0.152
157 | AGTATCAT | 0.286
158 | ACGCACGC | -0.0387
159 | AGATCAAG | 0.112
160 | CCGTAAGC | 0.0521
161 | GCGAACAA | 0.0737
162 | GGGACGTA | 0.159
163 | CCGTAGAG | 0.102
164 | CATGGAGG | -0.286
165 | ACAGTTTA | -0.0111
166 | ACTGGCCG | -0.142
167 | TGCGAAAA | 0.175
168 | CGCTGTCC | 0.108
169 | GAGAGGAC | -0.077
170 | TGGCTTAA | 0.115
171 | CATAAGGC | 0.16
172 | CGAATGAC | 0.312
173 | ATCATTCC | 0.25
174 | AACGTGAA | 0.057
175 | GCCCTACC | -0.149

Row | Sequence | PBM E-score
176 | ACGTACAT | 0.244
177 | ACGCAGTC | -0.224
178 | ATGACTAA | 0.146
179 | ATCGTACG | 0.394
180 | CATCACAC | 0.141
181 | ATACGACG | 0.341
182 | GATGATGC | 0.152
183 | AAGCACCC | -0.201
184 | CTACGACA | 0.263
185 | GCCGAAAA | 0.173
186 | GACGAGTC | 0.241
187 | AAGCCCCC | -0.352
188 | ACGTGTGA | 0.213
189 | GAATGACC | 0.0136
190 | CGATGACC | 0.206
191 | AGCGTACA | -0.121
192 | AACGTGCA | 0.0844
193 | GAGTGATC | 0.327
194 | CATGACAG | 0.0583
195 | AAACTCTA | -0.144
196 | AGGACAAT | 0.125
197 | AAAACGAT | 0.326
198 | AACAGTAT | 0.0291
199 | TACGGCAA | 0.301
200 | ACGATATG | 0.304

Row | Sequence | PBM E-score
201 | CGGGCACC | -0.0646
202 | ATCGTACA | 0.34
203 | ACGAAGGA | 0.0584
204 | CCTCGTAA | 0.131
205 | GGCGGAGA | -0.00874
206 | CCCCGCGG | -0.255
207 | ACGGCTAC | 0.0914
208 | ACTCGTAA | 0.173
209 | AATGATAG | 0.229
210 | GGTCGTAA | 0.104
211 | CGACCCTC | -0.152
212 | GTAGATCA | 0.319
213 | ATCGTGTA | 0.376
214 | AGTAAATA | 0.103
215 | CGATAATA | 0.326
216 | AATGGTCC | -0.0212
217 | GAGAGTGC | -0.192
218 | ATACGAAA | 0.349
219 | ACGTGATA | 0.318
220 | ACCTGCGT | -0.045
221 | ATTCGTCG | 0.31
222 | CGTGATAG | 0.221
223 | ATCGTCAA | 0.342
